The supplement of paper PMC10646978
± gives the standard deviation.

Columns and labels:
Conditions in all cases: modulator concentration 10 µM
[1] = system: RAW-Dual (murine macrophage reporter line); assay: NF-kB reporter (SEAP) activity fold change vs agonist alone; higher = enhanced NF-kB activity
Method in brief: (§1)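 RAW-Dual murine macrophage reporter cells were plated at 50 000 per well in 384-well plates, pin-transferred compound to 10 μM final, and pre-incubated for 1 hour at 37 °C before a PRR agonist was added and the cells incubated overnight. NF-κB activity was read from supernatant SEAP with QUANTI-Blue at 620 nm absorbance, and IRF activity from Lucia luciferase with QUANTI-Luc by luminescence. Each signal was expressed as fold change by dividing by the mean agonist-only control on the same plate. Two replicate plates were averaged, with errors obtained by propagation.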

[2] = system: RAW-Dual (murine macrophage reporter line); assay: IRF reporter (Lucia luciferase) activity fold change vs agonist alone; higher = enhanced IRF activity
Method in brief: as §1

[3] = system: RAW-Dual (murine macrophage reporter line); assay: viability score (confluency relative to resting cells, overnight) (fraction); higher = more viable, active = viable (0.7 or more)
Method in brief: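 In 384-well plates, RAW-Dual macrophages received compound at a final 10 μM overnight. Two confluency masks were then made with IncuCyte software from IncuCyte images of all imaged wells. The viability score is defined as confluency relative to resting cells. Passing the cutoff required both masks to lie above 70% of resting cells.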

[4] = agonist: CpG ODN 1826 0.5 ug/mL

SMILES	NF-kB reporter [1, 4]	NF-kB reporter ([1]; agonist: LPS 0.1 ug/mL)	NF-kB reporter ([1]; agonist: MPLA […])	IRF reporter ([2]; agonist: 3'3'-cGAMP 10 ug/mL)	IRF reporter ([2]; agonist: LPS 0.1 ug/mL)	IRF reporter ([2]; agonist: MPLA […])	viability score [3]
CNC(=O)c1ccc(Nc2ncc(C(F)(F)F)c(NCc3nccnc3N(C)S(C)(=O)=O)n2)cc1	1.25 ± 0.37	0.169 ± 0.013	2.19 ± 0.34	0.0196 ± 0.0024	0.0319 ± 0.0037	0.0361 ± 0.006	0.749 (active)
CCc1ccc2oc(-c3ccc(NC(=O)c4ccc(C)c([N+](=O)[O-])c4)cc3)nc2c1	1.02 ± 0.08	1.04 ± 0.059	0.931 ± 0.089	1 ± 0.025	1.6 ± 0.22	1.33 ± 0.16	1.01 (active)
Br.C=CCn1c(=N)n(CC(=O)c2cccc([N+](=O)[O-])c2)c2ccccc21	0.571 ± 0.058	0.997 ± 0.057	0.905 ± 0.062	1.13 ± 0.064	1.16 ± 0.099	0.973 ± 0.2	1.01 (active)
O=S(=O)(NN=Cc1c[nH]c2ccccc12)c1ccc(Cl)cc1	0.627 ± 0.053	0.619 ± 0.029	0.844 ± 0.078	0.0905 ± 0.0084	1.32 ± 0.11	1.31 ± 0.13	0.962 (active)
Brc1ccc(-c2cc(-c3ccccc3)nc(N3CCCCC3)n2)cc1	0.951 ± 0.2	1.1 ± 0.092	1 ± 0.079	0.859 ± 0.03	1.17 ± 0.11	1.33 ± 0.15	1 (active)
COC(CNC(=O)CSc1ccc(F)cc1)c1ccc(C)s1 (configuration not stated)	1.07 ± 0.33	1.1 ± 0.067	1.05 ± 0.067	0.898 ± 0.03	1.06 ± 0.16	1.11 ± 0.1	0.985 (active)
O=C(NCCN1CCOCC1)c1ccc(F)cc1	1.11 ± 0.1	0.995 ± 0.094	1.01 ± 0.039	1.05 ± 0.17	1.03 ± 0.053	1 ± 0.12	0.986 (active)
CC(C(=O)O)c1ccc(C(=O)c2cccs2)cc1 (configuration not stated)	1.17 ± 0.17	1.08 ± 0.24	0.995 ± 0.065	0.97 ± 0.03	1.22 ± 0.14	1.23 ± 0.14	1.01 (active)
CCC(=O)CC(O)(c1ccccc1)C(F)(F)F (configuration not stated)	1.04 ± 0.099	0.955 ± 0.19	1.02 ± 0.049	1.01 ± 0.14	0.953 ± 0.061	1.01 ± 0.11	0.996 (active)
Clc1ccc(C=NN2CCN(C(c3ccccc3)c3ccccc3)CC2)cc1	1.06 ± 0.087	1.02 ± 0.087	0.928 ± 0.025	1.02 ± 0.051	1.05 ± 0.049	0.962 ± 0.1	0.996 (active)
C[C@@H](O)[C@H]1C(=O)N2C(C(=O)O)=C(SCCNC=N)C[C@H]12 [Prestw-519]	1.17 ± 0.11	0.986 ± 0.13	0.951 ± 0.036	0.981 ± 0.043	0.96 ± 0.044	0.928 ± 0.092	0.994 (active)
C[C@H](Oc1ccc(S(C)(=O)=O)cc1C(=O)N1CCN(c2ncc(C(F)(F)F)cc2F)CC1)C(F)(F)F	0.902 ± 0.073	0.807 ± 0.11	0.936 ± 0.056	0.821 ± 0.074	1.03 ± 0.038	0.706 ± 0.15	1 (active)
CC1=C(C(=O)OC(C)C)C(c2cccc([N+](=O)[O-])c2)C(C(=O)OC2CN(C(c3ccccc3)c3ccccc3)C2)=C(N)N1 (configuration not stated)	1.58 ± 0.068	1.82 ± 0.15	2.56 ± 0.17	0.36 ± 0.021	1.66 ± 0.24	2.12 ± 0.44	0.902 (active)
NC(=O)c1ncn(C2OC(CO)C(O)C2O)n1 (configuration not stated)	1.17 ± 0.089	1.16 ± 0.058	1.04 ± 0.03	1.02 ± 0.075	0.951 ± 0.11	0.922 ± 0.072	0.999 (active)
CCN(CC)c1ccc(C=NNC(=O)c2ccncc2)cc1	1.16 ± 0.11	0.926 ± 0.12	1.05 ± 0.06	0.676 ± 0.12	0.948 ± 0.058	1.11 ± 0.076	0.991 (active)
COc1cc(C)n(CCNC(=O)c2ccccc2C(F)(F)F)c(=O)c1	0.904 ± 0.039	0.933 ± 0.076	1.12 ± 0.06	1.03 ± 0.055	1.34 ± 0.28	1.51 ± 0.4	0.941 (active)
CC1c2cccc(O)c2C(=O)C2=C(O)C3(O)C(=O)C(C(N)=O)=C(O)C(N(C)C)C3C(O)C21.Cl (configuration not stated)	1.34 ± 0.32	1.15 ± 0.058	1.04 ± 0.074	0.795 ± 0.041	1.14 ± 0.15	1.02 ± 0.12	0.992 (active)
C[C@H](Nc1ncnc2[nH]cnc12)c1cc2cccc(Cl)c2c(=O)n1-c1ccccc1	0.557 ± 0.042	0.808 ± 0.054	0.859 ± 0.024	0.728 ± 0.041	0.991 ± 0.095	1.1 ± 0.093	0.906 (active)

SMILES	NF-kB reporter [1, 4]	NF-kB reporter ([1]; agonist: LPS 0.1 ug/mL)	NF-kB reporter ([1]; agonist: MPLA […])	IRF reporter ([2]; agonist: 3'3'-cGAMP 10 ug/mL)	IRF reporter ([2]; agonist: LPS 0.1 ug/mL)	IRF reporter ([2]; agonist: MPLA […])	viability score [3]
COC(=O)C1=CN(CC2CCCO2)C=C(C(=O)OC)C1c1cccc(OC)c1 (configuration not stated)	1.36 ± 0.25	0.859 ± 0.065	1.29 ± 0.13	0.943 ± 0.034	0.947 ± 0.045	0.879 ± 0.13	0.994 (active)
COC(=O)NN=Cc1cccs1	1.04 ± 0.19	1.05 ± 0.084	0.974 ± 0.11	0.987 ± 0.031	1 ± 0.096	1.22 ± 0.21	0.997 (active)
Cn1cc(-c2cc(CNC(=O)c3cncc(F)c3)ccn2)cn1	1.12 ± 0.074	1.09 ± 0.1	0.964 ± 0.033	0.966 ± 0.039	0.973 ± 0.046	1.04 ± 0.2	0.995 (active)
COC(=O)C1=C(C)NC(=O)CC1c1cc([N+](=O)[O-])ccc1Cl (configuration not stated)	0.933 ± 0.055	0.986 ± 0.11	0.955 ± 0.058	0.966 ± 0.032	1.16 ± 0.099	0.994 ± 0.24	0.988 (active)
COC(=O)C1=CN(CC2CCCO2)C=C(C(=O)OC)C1c1ccc(Cl)cc1 (configuration not stated)	0.999 ± 0.19	0.992 ± 0.11	1.44 ± 0.54	0.94 ± 0.025	1.04 ± 0.13	1.07 ± 0.11	1 (active)
S=C(NC12CC3CC(CC(C3)C1)C2)N1CCOCC1	1.14 ± 0.11	1.06 ± 0.074	1.07 ± 0.039	1.01 ± 0.13	1.07 ± 0.1	1.15 ± 0.12	1 (active)
c1ccc(C2=Nc3ccccc3N=C(c3ccccc3)c3ccccc32)cc1	0.676 ± 0.039	1.18 ± 0.13	1.08 ± 0.066	0.914 ± 0.036	1.2 ± 0.1	1.01 ± 0.096	0.979 (active)
CCOC(=O)C(CCc1ccccc1)NC1CCc2ccccc2N(CC(=O)O)C1=O.Cl (configuration not stated)	1.13 ± 0.28	1.04 ± 0.072	1.05 ± 0.079	0.967 ± 0.04	1.24 ± 0.15	1.33 ± 0.21	1 (active)
CCCCOc1cc(C(=O)NCCN(CC)CC)c2ccccc2n1.Cl	0.759 ± 0.17	1.04 ± 0.18	1.04 ± 0.067	0.776 ± 0.039	1.41 ± 0.41	1.82 ± 0.14	0.93 (active)
O=C(CSc1ncnc2c(-c3ccccc3)c[nH]c12)NCc1ccc(Cl)cc1	1.18 ± 0.059	1.13 ± 0.089	0.796 ± 0.035	1.25 ± 0.064	1.18 ± 0.093	1.24 ± 0.26	0.99 (active)
Cc1nnc(NN=Cc2ccc(O)c([N+](=O)[O-])c2)[nH]c1=O	1.07 ± 0.14	1.01 ± 0.097	1.03 ± 0.035	0.98 ± 0.045	0.979 ± 0.14	1.01 ± 0.25	0.992 (active)
CCOC(=O)C1=C(COCCN)NC(C)=C(C(=O)OC)C1c1ccccc1Cl (configuration not stated)	0.533 ± 0.055	0.899 ± 0.052	1.55 ± 0.14	1.58 ± 0.1	1.34 ± 0.12	1.13 ± 0.095	0.589 (inactive)
CCOc1ccc(Nc2nc(Nc3ccc(OCC)cc3)nc(N3CCOCC3)n2)cc1	0.35 ± 0.02	1.76 ± 0.13	2.82 ± 0.16	1.14 ± 0.083	4.42 ± 3	4.93 ± 2.5	0.762 (active)
CNCCC=C1c2ccccc2CCc2ccccc21.Cl	0.45 ± 0.07	1.14 ± 0.21	1.8 ± 0.13	0.41 ± 0.014	1.11 ± 0.24	1.99 ± 0.4	0.293 (inactive)
COc1ccc(CC(C)N2CCN(c3cccc(C)c3C)CC2)cc1OC (configuration not stated)	0.765 ± 0.064	0.974 ± 0.074	1.03 ± 0.08	0.787 ± 0.056	1.75 ± 0.22	1.16 ± 0.11	0.6 (inactive)
O=C(c1ccc(OC(F)(F)F)cc1)N1CCC(Oc2cccnn2)CC1	1.04 ± 0.094	1.25 ± 0.1	0.926 ± 0.049	1.03 ± 0.073	1.08 ± 0.065	1.15 ± 0.087	1.01 (active)
Cc1cc(-c2ccc(N=Cc3ccc(Cl)c([N+](=O)[O-])c3)c(C)c2)ccc1N=Cc1ccc(Cl)c([N+](=O)[O-])c1	1.01 ± 0.056	1.01 ± 0.073	1.02 ± 0.065	0.821 ± 0.031	1.38 ± 0.11	1.13 ± 0.19	1 (active)
CCOC(=O)c1sc(NC(=O)CSc2nc3ccccc3o2)c(C(=O)OCC)c1C	1.01 ± 0.057	1.11 ± 0.09	1.06 ± 0.071	1.04 ± 0.039	1.3 ± 0.096	0.995 ± 0.12	0.981 (active)
